PAX8 inh HTS – PAX8 transcriptional activity inhibition | inhibition, % at 12.6 µM | 360,000 compounds, 1.2% hits | RMG-I TPO-luciferase reporter, SteadyGlo, 24 h;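 active = mean replicate inhibition at least 60% with every replicate also reaching 60%; inconclusive = only one of the two criteria is met; inactive = mean below 60% and not all replicates reaching 60%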;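 note: luciferase light reporting Pax8 driven TPO promoter activity; plate controls were median of neutral control wells for no effect and mitoxantrone controls for full effect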
LGR2 antag – blocks bursicon-induced cAMP signaling via Drosophila LGR2; HEK293 LGR2, CRE-luciferase, bursicon-stimulated, 4 h; inhibition, % at 9.99 µM; 380,000 compounds, 0.35% hits; AID 720647;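 active = drop in luminescence signal, shown as inhibition above about 50% in the replicate tests, limit read from the data, passing the limit was not always enough; inconclusive = probably only some replicates passing the limit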;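 note: agonist challenge used bursicon conditioned medium at about half maximal strength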
EWS-Fli block – blocks EWS/Fli oncoprotein-driven transcription. A673 NR0B1-luciferase reporter, viability-normalised. inhibition, % at 12.6 µM. 350,000 compounds, 0.67% hits. AID 651661;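 active = mean inhibition of at least 50% after viability correction, with every replicate also passing that limit; inconclusive = mean reaches 50% but only one of two replicates passes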;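 note: firefly luciferase signal divided by Alamar Blue viability fluorescence both relative to DMSO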
PGC1a acetyl inh – PGC1a acetylation modulation, inhibitor mode. U2OS PGC1a acetylation, AlphaScreen anti-acetyl-lysine; with virally co-expressed GCN5 acetyltransferase. inhibition, % at 15.6 µM. 350,000 compounds, 0.17% hits. AID 651687;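 active = every replicate shows inhibition of at least 40%; inconclusive = mean inhibition at least 40% but some replicate below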;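 note: 0% = neutral control wells and 100% = positive control wells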
TRPM1 prom inh – inhibitors of MITF-driven TRPM1 promoter in melanoma cells | inhibition, % at 12.5 µM | AID 488899 | SK-MEL-5 TRPM1 promoter luciferase, 24 h | 330,000 compounds, 0.83% hits;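 active = mean inhibition across replicates of 60% or more, whatever share of single replicates reaches that level; inconclusive = some that reach 60%, reason not given; inactive = mean inhibition across replicates below 60%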
EBV LMP1 NFkB – Epstein-Barr LMP1 NF-kappaB reporter inhibition. LMP1-induced NF-kappaB luciferase reporter cells, luminescence. inhibition, % at 12.5 µM. 350,000 compounds, 0.69% hits; in the data active = inhibition above about 41%; inconclusive = no clear call, values can overlap the other calls;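 note: 0% = neutral control wells and 100% = reference inhibitor control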
Starred values were filed as active, the others as inactive; ? = inconclusive; · = not tested or not shown; ! = not confirmed by another sample. A selection: hits, their analogues and other compounds. The true share with any hit is near 2.2%.

SMILES	PAX8 inh HTS	LGR2 antag	EWS-Fli block	PGC1a acetyl inh	TRPM1 prom inh	EBV LMP1 NFkB
COc1ccc(-c2ccc3c(c2)[C@H]2[C@H](CCN2C(=O)C2CCCCC2)[C@H](CO)N3C)cc1	22.9	21.4	1.6	-20.4	·	·
CC(=O)NC(c1ccc(Cl)cc1Cl)c1ccc2cccnc2c1O (centres undefined)	83.3*	43.5	46.6	·	51.6	68.6*
CC(C)NC(=O)Nc1cccc2c1O[C@H](CN(C)C(=O)NC(C)C)[C@@H](C)CN([C@@H](C)CO)C2=O	-7.1	-2.6	-1.8	-0.8	·	·
COC(=O)c1ccc(COc2ccccc2/C=N/Nc2cccc(C(=O)O)c2)cc1	-240.5	-83.6	-48.3	·	-47.2	-26.2
COc1cc(-c2c(-c3cc(OC)c(OC)c(OC)c3)noc2C)ccc1F	87.8*	-27.8	65.8*	·	·	·
CC1(Cc2ccc(OC(F)(F)F)cc2)C(=O)Nc2ccc(S(=O)(=O)NC3CCCCC3)cc21 (centres undefined)	89.7*	?	5.6	-18.1	·	·
CC(C)n1ncc2c(C(=O)Nc3cccc(C#N)c3)cc(C3CC3)nc21	28.1	94.8*	9.2	1.0	21.8	17.1
O=c1[nH]c(CN2CCN(c3ccc(O)cc3)CC2)nc2scc(-c3ccc(Cl)cc3)c12	?	-15.3	59.8*	·	43.1	14.7
COc1cccc(C#Cc2ccc([C@H]3[C@@H](CO)N(C(=O)C4CCC4)[C@H]3C#N)cc2)c1	71.5*	13.4	-26.4	5.1	·	·
Cc1ccc(NC(=O)CSc2nnc(NC(=O)C(C)C)s2)c(C)c1	-5.5	-6.9	4.5	2.5	-0.2	62.6*
Cc1ccc(C)c(N2CCN(C(=O)CCS(=O)(=O)c3ccc4c(c3)NC(=O)C(C)S4)CC2)c1 (centres undefined)	62.1*	17.1	·	-21.8	31.0	16.8
CC(C)c1onc(C(=O)N2CCN(c3ccccc3)CC2)c1[N+](=O)[O-]	9.6	-3.4	5.9	2.8	-1.9	2.3
COc1ccc(S(=O)(=O)N(C)C[C@@H]2Oc3ccc(NC(=O)Nc4ccc(C(F)(F)F)cc4)cc3CC(=O)N([C@@H](C)CO)C[C@@H]2C)cc1	65.9*	-10.2	45.6	22.0	·	·
COc1ccc(S(=O)(=O)Nc2ccc3c(c2)CC(=O)N([C@@H](C)CO)C[C@@H](C)[C@H](CN(C)Cc2ccc(-c4ccccc4)cc2)O3)cc1	95.2*	21.3	-8.8	-23.0	·	·
C[C@H](CO)N1C[C@H](C)[C@@H](CN(C)C(=O)Cc2ccccc2)Oc2cc(C#Cc3ccccc3F)ccc2S1(=O)=O	73.5*	18.2	33.7	2.8	·	·
O=C(OCC(=O)N1CCN(C(=O)c2ccco2)CC1)c1cccc(S(=O)(=O)N2CCc3ccccc32)c1	100.6*	15.2	-4.5	-17.6	49.9	4.3
O=C(C[n+]1cc(-c2ccc(Cl)c(Cl)c2)n2c1CCC2)N1c2ccccc2Sc2ccccc21	40.0	-4.0	·	·	2.9	0.0
C/C(=N\Nc1nc2ccccc2[nH]1)c1cc2ccccc2o1	·	-45.9	·	·	-4.4	-22.7
N#C[C@H]1[C@H](c2ccc(C#CC3CCCC3)cc2)[C@H](CO)N1C(=O)Nc1ccc(F)cc1	55.0	1.6	26.9	-10.8	·	·
CCC(=O)N1CC2(CCN(Cc3ccc(F)cc3)CC2)c2c(n(C)c3cc(OC)ccc23)[C@@H]1CO	·	-3.6	2.4	-2.5	·	·
Cc1cc(NN=Cc2ccccn2)nc2ccccc12	41.2	-9.3	-4.7	·	·	·
CN1C(=O)/C(=C\C(=O)c2cccs2)c2ccccc21	89.1*	24.5	41.9	-2.5	51.4	5.8
C[C@@H]1CCCCO[C@H](CN(C)CC2CCCCC2)[C@@H](C)CN([C@H](C)CO)C(=O)c2cc(NS(=O)(=O)c3ccc(F)cc3)ccc2O1	0.7	-7.8	-3.2	2.3	·	·
O=C(C[C@H]1C=C[C@H](NC(=O)Cc2cccnc2)[C@@H](CO)O1)Nc1ccc(-c2ccccc2)cc1	-19.9	4.0	-25.8	9.1	·	·
CC1=CC(C)(C)N(S(=O)(=O)c2ccc(F)cc2)c2ccc(C)cc21	·	10.0	·	-15.8	2.0	5.8
SMILES	PAX8 inh HTS	LGR2 antag	EWS-Fli block	PGC1a acetyl inh	TRPM1 prom inh	EBV LMP1 NFkB
CC(C)Cc1nc2oc3c(NCCCN4CCOCC4)ncnc3c2c2c1CCC2	·	·	·	·	9.7	-3.0
COc1cccc(/C=N/NC(=O)c2cc3cc([N+](=O)[O-])ccc3s2)c1O	33.2	24.0	20.7	·	76.8*	64.0*
C[C@H](CO)N1C[C@H](C)[C@@H](CN(C)C(=O)c2ccc3c(c2)OCO3)Oc2cc(C#Cc3ccccc3F)ccc2S1(=O)=O	79.4*	17.4	24.6	26.0	·	·
Cc1cccc(S(=O)(=O)N2CC[C@@H]3[C@H](CO)Nc4ccc(C#Cc5ccc(F)cc5)cc4[C@@H]32)c1	-2.3	7.6	13.6	-3.5	·	·
O=C(C[C@@H]1CC[C@H]2[C@@H](COC[C@@H](O)CN2Cc2cccc(C(F)(F)F)c2)O1)NCc1ccc(F)cc1	97.7*	16.4	27.9	-7.8	·	·
Cc1noc(C)c1S(=O)(=O)Nc1ccc2c(c1)CC(=O)N([C@@H](C)CO)C[C@H](C)[C@@H](CN(C)Cc1ccc(C(=O)Nc3ccccc3N)cc1)O2	-31.1	-7.7	4.3	-7.5	·	·
O=C(Oc1ccc(/C=N/n2cnnc2)cc1)c1cccc([N+](=O)[O-])c1	4.3	72.7*	-1.1	11.9	15.4	2.9
C=CCNc1nc2cc(-c3ccccc3C)sc2c(=O)n1C	-9.9	-24.1	63.1*	·	·	·
C=CCN1C(=O)[C@]2(O[C@H](CCO)[C@@H]([Si](C)(C)c3ccc(OC)cc3)[C@@H]2C)c2cc(I)ccc21	105.3*	·	29.7	-52.3	·	·
C[C@H](CO)N1C[C@H](C)[C@H](CN(C)S(=O)(=O)c2cccs2)Oc2c(NC(=O)C3CC3)cccc2C1=O	-13.5	-6.2	-14.3	-6.7	·	·
Cc1c(Cc2ccccc2)sc(NC(=O)/C=C/c2cccc3ccccc23)c1C(N)=O	4.8	13.1	60.0*	-5.2	5.4	12.8
O=C(Nc1cccc(F)c1)N[C@@H]1CC[C@H](CCNS(=O)(=O)c2cccc(Cl)c2)O[C@@H]1CO	-17.9	-11.0	42.5	11.4	·	·
C[C@H](CO)N1C[C@H](C)[C@@H](CN(C)C(=O)Cc2ccccc2)Oc2ncc(-c3ccccc3)cc2C1=O	·	13.2	-0.1	-2.8	·	·
C[C@@H]1CN([C@@H](C)CO)C(=O)c2cccc(NC(=O)C3CCOCC3)c2O[C@H]1CN(C)S(=O)(=O)c1cn(C)cn1	·	38.4	-8.4	-1.7	·	·
CN(C)c1ccc(/C=C/c2ccc3ccccc3[n+]2C)cc1	-4.5	12.3	·	35.3	87.8*	21.7
COc1ccc(NC(=O)N[C@H]2CC[C@@H](CCNS(=O)(=O)c3ccccc3F)O[C@@H]2CO)cc1	-2.8	-23.9	0.5	-4.7	·	·
COc1ccc(NC(=O)N(C)C[C@H]2Oc3ccc(NC(=O)CCC(F)(F)F)cc3C(=O)N([C@H](C)CO)C[C@H]2C)cc1	-4.5	-10.6	-15.1	0.8	·	·

High-throughput results deposited in PubChem by Broad Institute.
